Assay results as given in PubChem BioAssay (Tox21).
Results filed as inconclusive are left out. Active and inactive are the calls of the source. Calls follow the shape of the dose curve; as a rule, active = well fitted curve in the direction sought with a large enough effect in the repeat runs; inconclusive = weak or mixed curves; inactive = no such curve, though single readings can be large; an effect the other way counts as inactive or inconclusive.

Experiments:
[1] = molecular target: Cytochrome P450 2D6 (Homo sapiens) (UniProt P10635); experiment: Cytochrome P450 Family 2 Subfamily D Member 6 (CYP2D6) small molecule antagonists: luciferase reporter qHTS assay (AID 1671196); also: nearly all actives have a fitted effect of over 50% in size; also: potency is read from the fitted curve at half-maximal effect; as to activity change, negative = inhibition: series mostly up to about 120 µM
In short: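 Enzyme and proluciferin substrate were first combined with test chemical for 10 min at room temperature. Adding NADPH regeneration solution started a 1 h reaction, stopped with luciferin detection reagent and read by luminescence 20 min later.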

[2] = molecular target: Cytochrome P450 2C19 (Homo sapiens) (UniProt P33261); experiment: Cytochrome P450 Family 2 Subfamily C Member 19 (CYP2C19) small molecule antagonists: luciferase reporter qHTS assay (AID 1671197); also: nearly all actives have a fitted effect of over 65% in size; also: potency is read from the fitted curve at half-maximal effect; as to activity change, negative = inhibition: series mostly up to about 120 µM
In short: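 P450-Glo CYP2C19 screening system; proluciferin substrate; DMSO compound stocks; 10 min RT preincubation; NADPH regeneration, 1 h at 37C; luciferin detection reagent, 20 min RT; luminescence as RLU.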

[3] = molecular target: Cytochrome P450 2C9 (Homo sapiens) (UniProt P11712); experiment: Cytochrome P450 Family 2 Subfamily C Member 9 (CYP2C9) small molecule antagonists: luciferase reporter qHTS assay (AID 1671198); also: nearly all actives have a fitted effect of over 50% in size; also: potency is read from the fitted curve at half-maximal effect; as to activity change, negative = inhibition: series mostly up to about 120 µM
In short: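 Enzyme-substrate mix preincubated with compound 10 min at room temperature; reaction started with NADPH regeneration solution, 1 h 37C. Luminescent luciferin product read after 20 min detection reagent.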

[4] = molecular target: Voltage-gated inwardly rectifying potassium channel KCNH2 (Homo sapiens) (UniProt Q12809); experiment: Human Ether-a-go-go-Related Gene (hERG) channel small molecule antagonists: fluorescence cell-based qHTS assay (AID 1671200);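 also: hERG-expressing U2OS cells given a thallium stimulus after FluxOR II dye loading; series mostly up to about 77 µM; nearly all actives have a fitted effect of over 50% in size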
In short: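 Thallium served as the potassium surrogate; its influx into dye-loaded U2OS cells carrying the channel was measured by fluorescence over 2 min.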

[5] = molecular target: Cytochrome P450 3A4 (Homo sapiens) (UniProt P08684); experiment: Cytochrome P450 Family 3 Subfamily A Member 4 (CYP3A4) small molecule antagonists: luciferase reporter qHTS assay (AID 1671201); also: nearly all actives have a fitted effect of over 50% in size; also: potency is read from the fitted curve at half-maximal effect; as to activity change, negative = inhibition: series mostly up to about 120 µM
In short: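 Relative luminescence units after 20 min with luciferin detection reagent served as read-out. Beforehand, CYP3A4 turned over a proluciferin substrate for 1 h at room temperature with NADPH regeneration, following 10 min compound preincubation.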

[6] = molecular target: Cytochrome P450 1A2 (Homo sapiens) (UniProt P05177); experiment: Cytochrome P450 Family 1 Subfamily A Member 2 (CYP1A2) small molecule antagonists: luciferase reporter qHTS assay (AID 1671199); also: nearly all actives have a fitted effect of over 50% in size; also: potency is read from the fitted curve at half-maximal effect; as to activity change, negative = inhibition: series mostly up to about 120 µM
In short: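 Compounds were incubated with CYP1A2 and a luminogenic proluciferin substrate for 10 min at room temperature before the reaction was started with NADPH regeneration solution. After 1 h, detection reagent was added and light output, proportional to CYP activity, was recorded.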
% is scaled to controls: 0 for no effect and ±100 for the full control effect.

Chain of Cytochrome P450 2D6 (Homo sapiens) (P10635 whole entry, looked up): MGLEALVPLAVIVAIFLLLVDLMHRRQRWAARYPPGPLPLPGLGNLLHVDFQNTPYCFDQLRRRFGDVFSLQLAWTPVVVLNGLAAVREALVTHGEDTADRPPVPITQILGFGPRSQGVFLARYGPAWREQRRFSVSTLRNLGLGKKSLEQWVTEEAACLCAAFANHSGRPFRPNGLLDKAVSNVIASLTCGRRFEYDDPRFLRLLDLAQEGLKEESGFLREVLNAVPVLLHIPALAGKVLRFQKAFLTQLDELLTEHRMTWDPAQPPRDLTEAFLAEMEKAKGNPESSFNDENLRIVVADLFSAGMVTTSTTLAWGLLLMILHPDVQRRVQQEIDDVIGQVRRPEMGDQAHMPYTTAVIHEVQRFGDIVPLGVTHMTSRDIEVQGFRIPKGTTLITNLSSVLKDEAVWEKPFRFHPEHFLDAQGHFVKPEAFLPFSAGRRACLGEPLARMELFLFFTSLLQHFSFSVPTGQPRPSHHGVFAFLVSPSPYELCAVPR
Chain of Cytochrome P450 2C19 (Homo sapiens) (P33261 whole entry, looked up): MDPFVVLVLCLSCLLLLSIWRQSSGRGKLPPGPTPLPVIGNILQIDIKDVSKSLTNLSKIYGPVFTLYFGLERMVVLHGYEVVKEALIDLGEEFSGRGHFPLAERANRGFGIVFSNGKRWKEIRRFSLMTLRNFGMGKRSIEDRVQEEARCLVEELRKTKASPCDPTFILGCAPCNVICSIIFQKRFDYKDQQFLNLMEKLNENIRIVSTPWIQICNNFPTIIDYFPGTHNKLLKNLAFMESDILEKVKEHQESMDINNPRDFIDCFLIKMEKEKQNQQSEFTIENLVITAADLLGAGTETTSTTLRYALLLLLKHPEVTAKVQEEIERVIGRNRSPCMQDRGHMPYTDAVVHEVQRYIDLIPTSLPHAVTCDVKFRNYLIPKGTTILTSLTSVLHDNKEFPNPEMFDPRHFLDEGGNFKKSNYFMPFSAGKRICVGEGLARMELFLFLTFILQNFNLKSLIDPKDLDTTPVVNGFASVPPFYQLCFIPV
Chain of Cytochrome P450 2C9 (Homo sapiens) (P11712 whole entry, looked up): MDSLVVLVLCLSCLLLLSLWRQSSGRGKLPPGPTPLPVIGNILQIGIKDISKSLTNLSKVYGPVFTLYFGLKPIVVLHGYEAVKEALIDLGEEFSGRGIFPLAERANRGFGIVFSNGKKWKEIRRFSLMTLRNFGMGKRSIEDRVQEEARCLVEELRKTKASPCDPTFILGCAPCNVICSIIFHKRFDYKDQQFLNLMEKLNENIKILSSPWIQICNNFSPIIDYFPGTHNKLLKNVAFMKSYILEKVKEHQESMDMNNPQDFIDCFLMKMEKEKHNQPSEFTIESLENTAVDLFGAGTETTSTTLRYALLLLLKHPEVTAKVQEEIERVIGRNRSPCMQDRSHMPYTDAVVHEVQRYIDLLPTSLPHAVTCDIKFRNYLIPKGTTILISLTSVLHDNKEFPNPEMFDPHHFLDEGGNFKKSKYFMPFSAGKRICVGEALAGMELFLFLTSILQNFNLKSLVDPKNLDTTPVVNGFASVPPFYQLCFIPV
Chain of Cytochrome P450 3A4 (Homo sapiens) (P08684 whole entry, looked up): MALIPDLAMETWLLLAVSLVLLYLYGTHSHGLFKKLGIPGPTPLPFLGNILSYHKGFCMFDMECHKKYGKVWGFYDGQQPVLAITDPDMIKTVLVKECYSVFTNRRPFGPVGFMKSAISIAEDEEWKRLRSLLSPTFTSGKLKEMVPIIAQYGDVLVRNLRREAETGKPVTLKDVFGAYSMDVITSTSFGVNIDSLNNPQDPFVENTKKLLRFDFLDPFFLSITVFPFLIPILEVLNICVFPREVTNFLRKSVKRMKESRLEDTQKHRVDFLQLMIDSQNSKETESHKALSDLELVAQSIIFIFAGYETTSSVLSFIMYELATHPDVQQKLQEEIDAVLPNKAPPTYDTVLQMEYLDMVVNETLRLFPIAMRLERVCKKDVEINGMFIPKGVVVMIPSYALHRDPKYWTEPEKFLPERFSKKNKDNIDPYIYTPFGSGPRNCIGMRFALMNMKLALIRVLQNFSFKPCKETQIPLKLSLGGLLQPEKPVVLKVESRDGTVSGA
Chain of Voltage-gated inwardly rectifying potassium channel KCNH2 (Homo sapiens) (Q12809 whole entry, looked up): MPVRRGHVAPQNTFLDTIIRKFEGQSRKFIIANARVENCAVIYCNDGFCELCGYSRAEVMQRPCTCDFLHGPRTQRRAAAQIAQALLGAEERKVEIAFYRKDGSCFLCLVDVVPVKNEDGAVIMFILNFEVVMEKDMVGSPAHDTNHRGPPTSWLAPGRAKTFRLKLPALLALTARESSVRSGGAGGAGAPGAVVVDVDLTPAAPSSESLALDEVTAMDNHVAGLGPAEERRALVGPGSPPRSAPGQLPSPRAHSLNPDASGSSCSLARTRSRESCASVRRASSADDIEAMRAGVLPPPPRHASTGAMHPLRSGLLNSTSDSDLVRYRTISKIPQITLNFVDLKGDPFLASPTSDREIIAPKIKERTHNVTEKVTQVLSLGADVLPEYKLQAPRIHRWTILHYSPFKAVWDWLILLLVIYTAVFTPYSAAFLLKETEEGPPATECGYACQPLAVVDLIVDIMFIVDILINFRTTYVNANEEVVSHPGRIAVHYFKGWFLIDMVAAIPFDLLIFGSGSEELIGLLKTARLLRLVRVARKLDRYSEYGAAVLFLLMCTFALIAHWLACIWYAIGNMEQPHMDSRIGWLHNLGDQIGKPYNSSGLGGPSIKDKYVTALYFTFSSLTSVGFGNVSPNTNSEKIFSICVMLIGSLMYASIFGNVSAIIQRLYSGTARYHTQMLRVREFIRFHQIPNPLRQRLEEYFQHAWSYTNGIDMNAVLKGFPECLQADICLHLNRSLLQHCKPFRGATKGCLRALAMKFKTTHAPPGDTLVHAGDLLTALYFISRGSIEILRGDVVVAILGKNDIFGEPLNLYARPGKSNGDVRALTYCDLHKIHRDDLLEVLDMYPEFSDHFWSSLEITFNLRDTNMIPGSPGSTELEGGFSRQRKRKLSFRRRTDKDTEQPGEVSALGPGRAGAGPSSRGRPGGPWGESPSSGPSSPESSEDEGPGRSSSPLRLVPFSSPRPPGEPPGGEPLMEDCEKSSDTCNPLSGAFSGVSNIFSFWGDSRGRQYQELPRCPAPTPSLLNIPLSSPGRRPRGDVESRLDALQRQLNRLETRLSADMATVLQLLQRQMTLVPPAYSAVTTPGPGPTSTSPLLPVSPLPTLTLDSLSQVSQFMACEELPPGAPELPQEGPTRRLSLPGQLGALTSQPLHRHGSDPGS
Chain of Cytochrome P450 1A2 (Homo sapiens) (P05177 whole entry, looked up): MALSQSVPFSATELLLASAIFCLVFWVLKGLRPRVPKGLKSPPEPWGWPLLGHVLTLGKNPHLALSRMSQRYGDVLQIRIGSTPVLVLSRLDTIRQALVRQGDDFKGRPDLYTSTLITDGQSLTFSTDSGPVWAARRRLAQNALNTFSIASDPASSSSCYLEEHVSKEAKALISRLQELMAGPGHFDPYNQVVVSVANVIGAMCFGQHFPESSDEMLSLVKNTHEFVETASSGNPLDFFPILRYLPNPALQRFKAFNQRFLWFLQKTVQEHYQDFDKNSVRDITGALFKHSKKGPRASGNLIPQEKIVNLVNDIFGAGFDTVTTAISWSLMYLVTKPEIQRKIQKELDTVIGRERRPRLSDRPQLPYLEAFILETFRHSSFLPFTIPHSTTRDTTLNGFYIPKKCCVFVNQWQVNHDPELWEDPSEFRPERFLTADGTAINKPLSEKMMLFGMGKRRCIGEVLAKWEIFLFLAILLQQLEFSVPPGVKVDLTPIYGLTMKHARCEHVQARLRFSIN

COC(=O)/C=C(\C)CCC=C(C)C
active: Potency [2] 25.2 µM | Potency [3] 39.9 µM | Potency [5] 31.7 µM
inactive: Potency [1] | Potency [4]

CC(=O)O[C@@H]1CC2C3CCc4cc(OC(=O)c5ccccc5)ccc4C3CCC2(C)[C@H]1OC(C)=O (stereo not given in full)
inactive: Potency [1] | Potency [2] | Potency [6] | Potency [5]
active: Potency [3] 11 µM

C=CC(C)(CCC=C(C)C)OC(=O)C(C)C (stereo not given)
inactive: Potency [1] | Potency [6] | Potency [4]
active: Potency [2] 71 µM | Potency [3] 39.9 µM | Potency [5] 63.3 µM

CN(C)CCCN(C)C
inactive: activity change, negative = inhibition [1] -7.64% [at 10.5 µM] | activity change, negative = inhibition [2] -19.3% [at 10.5 µM] | activity change, negative = inhibition [3] -13.3% [at 10.5 µM] | activity change, negative = inhibition [4] 0.578% [at 6.97 µM] | activity change, negative = inhibition [5] 12.7% [at 10.5 µM]
active: Potency [6] 1.95 µM

CC/C=C\CCCCCCCCCCOC(C)=O
inactive: Potency [1] | Potency [2] | Potency [3] | Potency [6] | Potency [5]

CO/N=C(\C(=O)O)c1csc(NC(=O)CCl)n1
inactive: Potency [1] | Potency [2] | Potency [3] | Potency [6] | Potency [5]

OCCC(F)(F)C(F)(F)C(F)(F)C(F)(F)C(F)(F)C(F)(F)F
active: Potency [6] 31.7 µM
inactive: Potency [1] | Potency [2] | Potency [3] | Potency [4] | Potency [5]

CC(=O)SC[C@@H](C)C(=O)N1CCC[C@H]1C(=O)N[C@@H](Cc1ccccc1)C(=O)O
inactive: Potency [1] | Potency [2] | Potency [3] | Potency [6] | Potency [4] | Potency [5]

CCCCCCCCCCCCCCBr
inactive: Potency [1] | Potency [2] | Potency [3] | Potency [6] | Potency [4] | Potency [5]

BrCCOc1ccccc1
inactive: Potency [3] | Potency [4] | Potency [5]
active: Potency [1] 56.6 µM | Potency [2] 89.6 µM

CC(=O)c1ccc2ccc3ccccc3c2c1
inactive: Potency [1]
active: Potency [2] 22.3 µM | Potency [3] 12.6 µM | Potency [6] 1.12 µM | Potency [5] 39.7 µM

Cc1cc(O)c(Cl)cc1C
inactive: Potency [1] | Potency [3] | Potency [4] | Potency [5]
active: Potency [2] 71 µM | Potency [6] 25.2 µM

CCc1ccc(CC)cc1
inactive: Potency [1] | Potency [2] | Potency [3] | Potency [6] | Potency [4] | Potency [5]

O=Cc1ccc(C(=O)O)cc1
inactive: Potency [1] | Potency [2] | Potency [3] | Potency [6] | Potency [4] | Potency [5]

CC(C)(C)c1ccc(C(=O)CCCCl)cc1
active: Potency [6] 12.3 µM
inactive: Potency [1] | Potency [2] | Potency [3] | Potency [5]

CCOC(=O)CN1CCCC1=O
inactive: Potency [1] | Potency [2] | Potency [3] | Potency [6] | Potency [4] | Potency [5]

COc1cc(S(N)(=O)=O)cc(C(=O)O)c1OC
inactive: Potency [1] | Potency [2] | Potency [3] | Potency [6] | Potency [4] | Potency [5]

CCN1CCN(C(=O)N[C@@H](C(=O)N[C@@H]2C(=O)N3[C@@H]2SC(C)(C)[C@H]3C(=O)O)c2ccccc2)C(=O)C1=O
inactive: Potency [1] | Potency [2] | Potency [3] | Potency [6] | Potency [5]

N#CC1(N)CCCCC1
inactive: Potency [1] | Potency [2] | Potency [3] | Potency [6] | Potency [5]

CCCCCCCCOCCC#N
inactive: Potency [1] | Potency [2] | Potency [3] | Potency [6] | Potency [5]

CCCCCCCCCCCC(C)=O
inactive: Potency [1] | Potency [2] | Potency [3] | Potency [6] | Potency [4] | Potency [5]

CCOCCOCCOC(C)=O
inactive: Potency [1] | Potency [2] | Potency [3] | Potency [6] | Potency [4] | Potency [5]

O=CN1CCCCC1
inactive: Potency [1] | Potency [2] | Potency [3] | Potency [6] | Potency [5]

CCCCCC(CC)OC(=O)CCCOc1ccc(Cl)cc1Cl (stereo not given)
active: Potency [2] 35.5 µM | Potency [3] 28.2 µM | Potency [6] 35.5 µM
inactive: Potency [1] | Potency [5]

c1coc(Cn2cccc2)c1
inactive: Potency [1] | Potency [2] | Potency [3] | Potency [6] | Potency [5]

Cc1cc(C)c(C)c(C)c1
inactive: Potency [1] | Potency [2] | Potency [3] | Potency [6] | Potency [4] | Potency [5]

C=CCOC(=O)CCCCCCCC
active: Potency [1] 63.8 µM | Potency [6] 40.2 µM
inactive: Potency [2] | Potency [3] | Potency [5]

CCCCCCCOC(C)=O
inactive: Potency [1] | Potency [2] | Potency [3] | Potency [6] | Potency [4] | Potency [5]

C=CC(=O)OCC[N+](C)(C)C
inactive: Potency [1] | Potency [2] | Potency [3] | Potency [6] | Potency [4] | Potency [5]

Cc1cc(N)no1
active: Potency [1] 65.6 µM
inactive: Potency [2] | Potency [3] | Potency [4] | Potency [5]

COc1cc(C(=O)NC2CCCNC2)cc(OC)c1OC (stereo not given)
active: Potency [6] 15.5 µM
inactive: Potency [1] | Potency [2] | Potency [4] | Potency [5]

Cc1ccc(OC(=O)CC(C)C)cc1
inactive: Potency [1] | Potency [2] | Potency [3] | Potency [4] | Potency [5]

CC(C)=CCC/C(C)=C\C#N
inactive: Potency [1] | Potency [3] | Potency [4] | Potency [5]
active: Potency [2] 39.9 µM

CCCCNCC
active: Potency [2] 27.2 µM | Potency [6] 19.3 µM
inactive: Potency [1] | Potency [4] | Potency [5]

CCCCN1C(=O)c2ccccc2C1=O
active: Potency [2] 20.7 µM | Potency [6] 2.61 µM
inactive: Potency [1] | Potency [4] | Potency [5]

CCC(C)c1nccnc1OC (stereo not given)
inactive: Potency [1] | Potency [2] | Potency [3] | Potency [4] | Potency [5]
